Assay results taken from PubChem BioAssay (NCATS).
“And” between values parts separate entries of the source, which are not always exact repeats. Equal entries are not always repeated. Inconclusive results are not listed. The source made the active and inactive calls. Unless noted, the call rests on the fitted dose curve; in most records, active means well fitted curve in the direction sought with a large enough effect; inconclusive means small, poorly fitted or top-dose-only effect, or another doubt; inactive means no such curve, though single readings can be large; an effect the other way counts as inactive or inconclusive.

Tests used:
[1] = AP1 Signaling Pathway (AID 357; active means well fitted curve in either direction with a large enough effect, not every such curve was filed as active;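 further: ME-180 reporter cells stimulated with EGF at its EC50 level; on the % scale 0 is the no-effect control and ±100 the full control effect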)
In short: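 Modulation of EGF-driven AP-1 transcription was assessed with a beta-lactamase reporter in ME-180 cells. Compound and EC50 EGF were co-incubated 5 hours at 37 °C before 2.5-hour CCF4 loading at room temperature and dual-emission reading.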

[2] = target: Cytochrome P450 1A2 (Homo sapiens) (UniProt P05177); test: p450-cyp1a2 (AID 410; calls by dose curve;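 further: -100% = full effect of reference inhibitor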)
In short: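 Luminescent demethylation readout: Luciferin-ME (100uM, equal to Km) turned over by 20nM CYP1A2 for 60 min at room temperature after NADPH regeneration addition, following 10 min compound preincubation. Normalization used 57 uM furafylline as full inhibition.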

[3] = NFAT Signaling Pathway (AID 444; active means well fitted curve in either direction with a large enough effect, not every such curve was filed as active;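 further: carbachol stimulus at about its EC50 of 1 µM final; on the % scale 0 is the no-effect control and ±100 the full control effect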); conditions: Jurkat NFAT-bla M1, carbachol, beta-lactamase ratio, 5 h; at 17.2 µM (top of the series)
In short: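 Jurkat cells with NFAT-driven β-lactamase reporter and co-expressed M1 receptor, stimulated with carbachol (final 1 uM, ~EC50), compound titration, 5 h at 37 °C. CCF4 loaded 1 h at RT; 460/530 nm ratio gave %activity and AC50.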

[4] = Stat Signaling Pathway (AID 446; active means well fitted curve in either direction with a large enough effect, not every such curve was filed as active;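 further: ME-180 cervical cancer cells given 40 pM IL-6 alongside compound; SIE-controlled beta-lactamase reporter measured as 460/530 nm FRET emission ratio; on the % scale 0 is the no-effect control and ±100 the full control effect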)
In short: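 Normalization used AC90 stimulation (300 pM IL-6) and AC90 inhibition (125 nM pan-JAK inhibitor at 40 pM IL-6). The underlying signal is SIE-driven beta-lactamase in ME-180 cells after 5 h IL-6 exposure with compound.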

[5] = target: Glucocorticoid receptor (Homo sapiens) (UniProt P04150); test: GR-GFP Redistribution (AID 450;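 active means compounds whose dose series gives a full or clear partial fitted curve of increased nuclear translocation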; further: potency means the concentration at half of the fitted maximal effect); conditions: U2OS GR-GFP nuclear translocation, laser cytometry, 2 h
[6] = target: Glucocorticoid receptor (Homo sapiens) (UniProt P04150); test: GR-EFC Redistribution (AID 451; calls by dose curve; further: potency means the concentration at half of the fitted maximal effect); conditions: CHO-K1 GR-EFC translocation, beta-gal luminescence, 2 h
In short: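 CHO-K1 cells expressing nuclear EA and GR-ED fragments of b-gal; compounds titrated up to 46 uM final, 2 h at 37 C. GR nuclear translocation read as complemented b-gal luminescence after 1 h RT detection.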

[7] = target: Mitogen-activated protein kinase 10 (Mus musculus) (UniProt Q61831); test: JNK3 AlphaScreen Assay (AID 530; active means well fitted curve in either direction with a large enough effect, not every such curve was filed as active;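 further: kinase came from lysate of stimulated human HepG2 cells; signal reports phosphorylation of biotinylated GST-cJun 1-79 at Ser73 with 10 µM ATP; on the % scale 0 is the no-effect control and ±100 the full control effect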)
In short: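 Activity was read by AlphaScreen after JNK3-containing HepG2 lysate (cytokine pre-activated) phosphorylated biotinylated GST-cJun with 10 uM ATP at room temperature. Phospho-Ser73 cJun antibody with Protein-A acceptor beads provided detection.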

[8] = target: 3',5'-cyclic-AMP phosphodiesterase 4B (Homo sapiens) (UniProt Q07343); test: qHTS Assay for Inhibitors of PDE-IV (AID 607; active means well fitted activation curve with a large enough effect in the main read-out, with a control signal flat, not every such curve was filed as active; further: % of control where 0% means no effect)
In short: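 HEK293 ACTOne cells with CNG channel (1000/well), endogenous PDE4; membrane potential dye, compounds up to 22.9 uM final. Fluorescence Ex 535/Em 590; RO 20-1724 (100 uM final) as reference.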

[9] = target: Cytochrome P450 2C9 (Homo sapiens) (UniProt P11712); test: qHTS Assay for Inhibitors and Substrates of Cytochrome P450 2C9 (AID 883); further: on the % scale 0 is the no-effect control and ±100 the full control effect; nearly all actives have a fitted effect of over 60% in size
In short: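 Signal: luciferase luminescence reporting luciferin produced by CYP2C9. Conditions: 10nM enzyme, Luciferin-H 100uM at KM, 25mM KPO4, 37C, 60 min NADPH-driven reaction. Reference: 57uM sulphaphenazole as 100% inhibition.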

[10] = target: Cytochrome P450 3A4 (Homo sapiens) (UniProt P08684); test: qHTS Assay for Inhibitors and Substrates of Cytochrome P450 3A4 (AID 884); further: on the % scale 0 is the no-effect control and ±100 the full control effect; nearly all actives have a fitted effect of over 50% in size
In short: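 Luminescent readout of luciferin produced by CYP3A4 (20 nM) dealkylation of Luciferin-PPXE, 25 uM (its KM). NADPH-driven reaction ran 60 min at RT after 10 min compound preincubation; data scaled to 57 uM ketoconazole as 100% inhibition.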

[11] = target: Cytochrome P450 2D6 (Homo sapiens) (UniProt P10635); test: qHTS Assay for Inhibitors and Substrates of Cytochrome P450 2D6 (AID 891);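 further: luciferin methyl ether substrate demethylated by CYP2D6 with NADPH regeneration; on the % scale 0 is the no-effect control and ±100 the full control effect; nearly all actives have a fitted effect of over 60% in size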
In short: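 Luminescent read-out of luciferin formed by 5 nM human CYP2D6 demethylating 30 uM Luciferin-ME EGE (Km level) over 60 min at room temperature after NADPH regeneration addition. Data normalized to full inhibition by 1.43 uM quinidine.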

[12] = target: Cytochrome P450 2C19 (Homo sapiens) (UniProt P33261); test: qHTS Assay for Inhibitors and Substrates of Cytochrome P450 2C19 (AID 899); further: on the % scale 0 is the no-effect control and ±100 the full control effect; nearly all actives have a fitted effect of over 60% in size
In short: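 Signal comes from luciferase acting on luciferin released by CYP2C19-mediated hydroxylation of Luciferin-H EGE, 10uM (KM). Assay mix: 5nM enzyme, 50mM KPO4; 60 min at 37C with NADPH regeneration. Data normalized against 57uM ketoconazole.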

[13] = qHTS Assay for Lipid Storage Modulators (AID 1519; calls by dose curve); conditions: Drosophila S3 cells, BODIPY lipid droplet/cell ratio, laser cytometry, cells loaded with oleic acid
In short: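 Cells seeded at 5,000 per well were treated with compounds over a concentration series and loaded with oleic acid (400 uM, as added). Lipid droplet fluorescence (488 nm excitation, 500-530 nm channel) was read by laser-scanning cytometry and normalized to 20 uM Triacsin C.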

[14] = target: Ubiquitin carboxyl-terminal hydrolase 1 (Homo sapiens) (UniProt O94782); test: Inhibitors of USP1/UAF1: Pilot qHTS (AID 504865);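 further: rhodamine fluorescence freed from ubiquitin-rhodamine substrate followed over time; top concentration of the series differs between compounds; on the % scale 0 is the no-effect control and ±100 the full control effect; nearly all actives have a fitted effect of over 35% in size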
In short: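 USP1/UAF1 complex at 1 nM preincubated 15 min at room temperature with compound, then Ub-Rho substrate added at 150 nM final. Fluorescence (480/540 nm) read kinetically in 50 mM HEPES pH 7.8, 0.5 mM EDTA, 1 mM TCEP, 0.1 mg/ml BSA, 0.01% Tween-20.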

[15] = target: DNA dC->dU-editing enzyme APOBEC-3G (Homo sapiens) (UniProt Q9HC16); test: qHTS for inhibitors of Vif-A3G interactions: Validation (AID 588379); further: 0% is about no effect
In short: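 Yellow fluorescence (Ex 488, Em 500-530) of Vif-coexpressing HeLa A3G-eYFP cells, scanned by Acumen cytometer, reports blocked A3G degradation. Cells plated at 700/well overnight at 37 deg C before compound addition, then a further overnight compound incubation at 37 deg C.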

[16] = P-glycoprotein substrates identified in KB-3-1 adenocarcinoma cell line, qHTS therapeutic library screen (AID 1346986); further: on the % scale 0 is the no-effect control and ±100 the full control effect; nearly all actives have a fitted effect of over 60% in size
In short: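 In 1536-well format, 500 cells/well received pinned compound titrations and were incubated 72 h, 5% CO2. Viability was read by CellTiter-Glo; cytotoxic if AC50 < 10 uM and efficacy >50%.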

[17] = P-glycoprotein substrates identified in KB-8-5-11 adenocarcinoma cell line, qHTS therapeutic library screen (AID 1346987); further: nearly all actives have a fitted effect of over 65% in size
In short: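 Compounds are pinned in dose-response onto KB-8-5-11 cells (500 cells/well, colchicine-free medium) and left 72 h at 37 degree C. CellTiter-Glo luminescence then yields AC50 values.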

[18] = Primary qHTS for inhibitors of nuclear receptor binding SET domain protein 2 (NSD2) in an isogenic RCH-ACV NSD2 p.E1099K mutant (9B) (AID 1645876); further: on the % scale 0 is the no-effect control and ±100 the full control effect; nearly all actives have a fitted effect of over 70% in size
[19] = Primary qHTS for inhibitors of nuclear receptor binding SET domain protein 2 (NSD2) in an RCH-ACV wild type WT cells (2C) (AID 1645877); further: on the % scale 0 is the no-effect control and ±100 the full control effect; nearly all actives have a fitted effect of over 70% in size
[20] = target: Glutathione peroxidase 1 (Homo sapiens) (UniProt P07203); test: Primary qHTS Assay for Inhibitors of Recombinant Selenoprotein Glutathione Peroxidase 1 (GPX1) (AID 1845191); further: nearly all actives have a fitted effect of over 65% in size
In short: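 GR-coupled readout: NADPH consumption tracked by fluorescence, ex 340/em 450 nm, at t=0 and after 15 min at RT. Final mix 10 nM GPX1, 1 mM GSH, 0.5 mM CHP, 0.5 mM NADPH, 100 nM GR, 0.01% BSA, following 30 min enzyme–compound preincubation.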

Chain of Glucocorticoid receptor (Homo sapiens) (P04150 whole entry, looked up, the tested form may be a part): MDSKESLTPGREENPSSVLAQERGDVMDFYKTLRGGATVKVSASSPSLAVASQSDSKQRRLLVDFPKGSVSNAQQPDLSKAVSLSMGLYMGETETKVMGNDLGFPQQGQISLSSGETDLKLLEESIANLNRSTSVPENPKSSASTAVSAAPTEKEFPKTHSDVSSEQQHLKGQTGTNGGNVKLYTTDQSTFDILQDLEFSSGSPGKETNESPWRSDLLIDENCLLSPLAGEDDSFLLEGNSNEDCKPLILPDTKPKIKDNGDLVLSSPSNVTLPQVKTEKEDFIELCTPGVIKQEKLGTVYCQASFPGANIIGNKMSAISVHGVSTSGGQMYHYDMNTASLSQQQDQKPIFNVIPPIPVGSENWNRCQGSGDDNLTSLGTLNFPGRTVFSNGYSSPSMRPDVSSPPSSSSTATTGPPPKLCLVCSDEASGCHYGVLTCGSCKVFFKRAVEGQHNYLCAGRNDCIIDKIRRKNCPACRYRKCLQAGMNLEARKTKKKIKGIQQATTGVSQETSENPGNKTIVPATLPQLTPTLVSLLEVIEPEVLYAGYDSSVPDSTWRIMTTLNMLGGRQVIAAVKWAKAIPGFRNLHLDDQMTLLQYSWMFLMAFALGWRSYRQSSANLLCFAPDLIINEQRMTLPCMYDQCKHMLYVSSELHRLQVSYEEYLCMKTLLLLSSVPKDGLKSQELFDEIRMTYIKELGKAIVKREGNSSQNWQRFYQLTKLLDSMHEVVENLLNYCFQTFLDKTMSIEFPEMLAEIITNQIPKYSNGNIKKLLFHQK
Chain of Cytochrome P450 2C9 (Homo sapiens) (P11712 whole entry, looked up): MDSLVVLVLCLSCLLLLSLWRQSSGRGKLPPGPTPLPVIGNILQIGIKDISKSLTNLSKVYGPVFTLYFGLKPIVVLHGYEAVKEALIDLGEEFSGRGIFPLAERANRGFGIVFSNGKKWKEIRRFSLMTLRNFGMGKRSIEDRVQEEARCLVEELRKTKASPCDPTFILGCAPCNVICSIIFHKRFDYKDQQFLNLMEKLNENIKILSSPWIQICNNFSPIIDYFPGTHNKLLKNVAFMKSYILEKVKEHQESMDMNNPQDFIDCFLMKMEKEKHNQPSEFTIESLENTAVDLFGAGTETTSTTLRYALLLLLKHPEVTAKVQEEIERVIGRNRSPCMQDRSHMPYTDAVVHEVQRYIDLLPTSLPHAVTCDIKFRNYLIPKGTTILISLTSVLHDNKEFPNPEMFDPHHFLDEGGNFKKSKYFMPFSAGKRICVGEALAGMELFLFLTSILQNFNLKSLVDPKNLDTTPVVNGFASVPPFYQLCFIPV
Chain of Cytochrome P450 1A2 (Homo sapiens) (P05177 whole entry, looked up): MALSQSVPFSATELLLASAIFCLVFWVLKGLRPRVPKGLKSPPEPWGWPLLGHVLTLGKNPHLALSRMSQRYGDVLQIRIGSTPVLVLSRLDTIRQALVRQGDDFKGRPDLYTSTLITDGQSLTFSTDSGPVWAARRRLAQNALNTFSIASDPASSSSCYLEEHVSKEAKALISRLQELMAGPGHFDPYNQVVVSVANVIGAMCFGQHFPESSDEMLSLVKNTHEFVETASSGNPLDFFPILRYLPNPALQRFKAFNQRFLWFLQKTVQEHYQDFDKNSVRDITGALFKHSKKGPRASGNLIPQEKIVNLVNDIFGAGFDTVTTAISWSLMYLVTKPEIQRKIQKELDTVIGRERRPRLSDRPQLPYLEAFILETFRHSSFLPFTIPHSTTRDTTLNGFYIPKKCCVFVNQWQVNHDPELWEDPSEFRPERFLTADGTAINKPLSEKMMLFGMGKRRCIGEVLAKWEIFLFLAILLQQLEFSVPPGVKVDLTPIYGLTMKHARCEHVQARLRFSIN
Chain of Cytochrome P450 3A4 (Homo sapiens) (P08684 whole entry, looked up): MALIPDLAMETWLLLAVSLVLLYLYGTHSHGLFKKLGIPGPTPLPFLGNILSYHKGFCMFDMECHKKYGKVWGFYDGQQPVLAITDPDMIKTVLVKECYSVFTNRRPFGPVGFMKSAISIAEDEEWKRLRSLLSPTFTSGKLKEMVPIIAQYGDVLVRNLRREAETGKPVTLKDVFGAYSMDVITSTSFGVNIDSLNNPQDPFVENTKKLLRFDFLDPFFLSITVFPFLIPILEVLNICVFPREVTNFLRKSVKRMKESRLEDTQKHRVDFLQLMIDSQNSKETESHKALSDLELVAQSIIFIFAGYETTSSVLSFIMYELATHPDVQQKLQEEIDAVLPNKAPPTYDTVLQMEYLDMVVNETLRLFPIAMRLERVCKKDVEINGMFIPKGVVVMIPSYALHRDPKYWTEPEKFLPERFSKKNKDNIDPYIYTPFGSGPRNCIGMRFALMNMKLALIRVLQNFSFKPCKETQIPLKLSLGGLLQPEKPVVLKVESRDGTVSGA
Chain of 3',5'-cyclic-AMP phosphodiesterase 4B (Homo sapiens) (Q07343 whole entry, looked up): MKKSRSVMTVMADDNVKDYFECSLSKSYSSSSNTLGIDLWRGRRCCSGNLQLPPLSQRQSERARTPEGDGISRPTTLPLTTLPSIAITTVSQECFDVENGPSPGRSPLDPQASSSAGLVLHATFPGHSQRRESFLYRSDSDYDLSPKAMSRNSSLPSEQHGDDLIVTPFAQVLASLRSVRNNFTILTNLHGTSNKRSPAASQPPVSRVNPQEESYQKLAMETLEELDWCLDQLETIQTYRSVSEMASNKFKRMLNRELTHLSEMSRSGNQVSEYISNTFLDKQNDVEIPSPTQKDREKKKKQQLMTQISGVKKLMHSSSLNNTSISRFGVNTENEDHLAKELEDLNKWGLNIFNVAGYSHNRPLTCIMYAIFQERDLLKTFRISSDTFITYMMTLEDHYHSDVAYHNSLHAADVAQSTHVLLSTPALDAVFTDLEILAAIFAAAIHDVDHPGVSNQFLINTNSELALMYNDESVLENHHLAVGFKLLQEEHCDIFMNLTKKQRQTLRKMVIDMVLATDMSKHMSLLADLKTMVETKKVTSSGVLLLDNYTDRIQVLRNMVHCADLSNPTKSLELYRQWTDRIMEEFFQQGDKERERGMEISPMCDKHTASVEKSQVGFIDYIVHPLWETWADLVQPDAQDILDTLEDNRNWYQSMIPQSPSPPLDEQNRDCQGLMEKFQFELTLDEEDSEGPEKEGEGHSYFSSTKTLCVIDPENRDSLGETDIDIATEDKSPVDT
Chain of DNA dC->dU-editing enzyme APOBEC-3G (Homo sapiens) (Q9HC16 whole entry, looked up): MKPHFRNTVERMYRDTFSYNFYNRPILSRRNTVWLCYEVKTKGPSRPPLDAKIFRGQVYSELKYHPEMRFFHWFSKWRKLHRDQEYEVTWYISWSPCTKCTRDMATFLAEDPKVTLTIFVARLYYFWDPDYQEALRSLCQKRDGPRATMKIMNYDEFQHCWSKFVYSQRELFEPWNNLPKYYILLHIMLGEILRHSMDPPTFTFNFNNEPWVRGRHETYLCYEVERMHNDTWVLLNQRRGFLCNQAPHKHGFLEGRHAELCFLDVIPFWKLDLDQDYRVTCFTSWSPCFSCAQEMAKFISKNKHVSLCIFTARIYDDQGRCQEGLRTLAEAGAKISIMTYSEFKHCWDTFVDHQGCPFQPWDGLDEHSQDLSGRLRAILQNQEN
Chain of Glutathione peroxidase 1 (Homo sapiens) (P07203 whole entry, looked up): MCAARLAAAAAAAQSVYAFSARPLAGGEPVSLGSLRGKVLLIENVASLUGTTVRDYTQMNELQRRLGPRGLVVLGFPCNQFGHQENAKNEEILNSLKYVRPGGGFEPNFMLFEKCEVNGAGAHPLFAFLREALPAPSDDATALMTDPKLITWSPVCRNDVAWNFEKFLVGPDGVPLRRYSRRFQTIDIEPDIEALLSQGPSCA
Chain of Ubiquitin carboxyl-terminal hydrolase 1 (Homo sapiens) (O94782 whole entry, looked up): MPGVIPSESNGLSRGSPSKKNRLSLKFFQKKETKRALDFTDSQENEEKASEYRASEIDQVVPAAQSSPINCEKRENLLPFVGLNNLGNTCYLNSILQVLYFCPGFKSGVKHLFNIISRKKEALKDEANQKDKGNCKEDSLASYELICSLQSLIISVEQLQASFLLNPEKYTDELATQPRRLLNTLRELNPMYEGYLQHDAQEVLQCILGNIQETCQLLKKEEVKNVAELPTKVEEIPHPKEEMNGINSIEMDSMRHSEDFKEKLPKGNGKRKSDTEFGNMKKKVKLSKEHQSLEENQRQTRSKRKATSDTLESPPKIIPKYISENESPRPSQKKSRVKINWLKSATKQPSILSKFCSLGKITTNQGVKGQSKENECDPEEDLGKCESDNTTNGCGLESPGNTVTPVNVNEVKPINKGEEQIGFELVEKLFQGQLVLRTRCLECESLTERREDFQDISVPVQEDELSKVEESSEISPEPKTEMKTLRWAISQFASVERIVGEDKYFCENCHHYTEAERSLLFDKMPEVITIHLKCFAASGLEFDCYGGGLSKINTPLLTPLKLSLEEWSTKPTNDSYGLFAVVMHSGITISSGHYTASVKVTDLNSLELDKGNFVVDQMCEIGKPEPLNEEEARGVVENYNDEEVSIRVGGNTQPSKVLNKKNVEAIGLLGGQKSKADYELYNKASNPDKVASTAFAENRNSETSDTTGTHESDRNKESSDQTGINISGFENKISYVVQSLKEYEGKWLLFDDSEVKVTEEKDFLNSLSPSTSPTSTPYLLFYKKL
Chain of Cytochrome P450 2C19 (Homo sapiens) (P33261 whole entry, looked up): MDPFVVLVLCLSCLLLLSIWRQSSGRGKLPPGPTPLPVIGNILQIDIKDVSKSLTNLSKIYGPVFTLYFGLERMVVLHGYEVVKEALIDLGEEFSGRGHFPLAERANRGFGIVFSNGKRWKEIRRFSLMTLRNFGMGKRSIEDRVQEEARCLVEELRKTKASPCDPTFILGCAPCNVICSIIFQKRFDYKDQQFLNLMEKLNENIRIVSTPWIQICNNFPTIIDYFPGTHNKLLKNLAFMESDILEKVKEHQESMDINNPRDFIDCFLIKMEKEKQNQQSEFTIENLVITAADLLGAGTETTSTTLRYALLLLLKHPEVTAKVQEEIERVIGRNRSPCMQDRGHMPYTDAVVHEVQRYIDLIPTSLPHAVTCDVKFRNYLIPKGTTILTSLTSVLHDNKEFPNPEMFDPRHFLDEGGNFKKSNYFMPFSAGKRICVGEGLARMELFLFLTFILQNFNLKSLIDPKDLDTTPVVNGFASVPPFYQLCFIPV

COc1ccn(C)c(=O)c1C#N
inactive: outcome [1] | Potency [2] | activity change, negative = inhibition [3] 6.67% | outcome [4] | Potency [5] > 20.6 µM and > 46 µM | Potency [6] > 20.6 µM and > 46 µM | outcome [7] | Potency [8] | Potency [9] | Potency [10] | Potency [11] | Potency [12] | activity change, negative = inhibition ([13]; at 25.7 µM (top of the series)) -0.52% | activity change, negative = inhibition ([13]; at 57.5 µM (top of the series)) 1.07% | Potency [14] | Potency [15] | Potency [16] | Potency [17] | Potency [18] | Potency [19] | Potency [20]
5.59% and -19.6%: max response ([13]; measured here: lipid channel max response)
4.19% and -22.1%: max response ([13]; measured here: cell count channel max response)
